From PubChem BioAssay AID651814 (National Center for Advancing Translational Sciences (NCATS), 2012)
Out of some 2,100 compounds screened, about 590 (28%) were called active. Not shown: some 42% with an inconclusive outcome. The list shows a part of the results. Unmarked numbers belong to inactive results. Calls come from the whole dose curve; as a rule, active = well fitted inhibition curve with a large enough effect; inconclusive = small, poorly fitted or top-dose-only effect; inactive = flat fitted curve, though single readings scatter.

The molecules below were run against DNA dC->dU-editing enzyme APOBEC-3F (Homo sapiens) (UniProt Q8IUX4) (assay: qHTS for inhibitors of Vif-A3F interactions: Cherry picks). Conditions: HeLa A3F-eYFP + Vif (tagged APOBEC3F with the HIV-1 protein that degrades it), eYFP fluorescence, 24 h.
How it was run: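 Read-out: yellow fluorescence (ex 488 nm, em 500-530 nm) by laser-scanning cytometer after 24 h compound exposure, several concentrations, at 37 deg C. Cells: HeLa line stably co-expressing Vif and C-terminally eYFP-tagged A3F; MG132 served as positive control.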
Note: nearly all actives have a fitted effect of over 70% in size.
Potency is the fitted concentration of half-maximal effect.
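Throughout, for max response: % of control where 0% means no effect; active compounds raise eYFP fluorescence by blocking Vif-driven A3F loss.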

DNA dC->dU-editing enzyme APOBEC-3F (Homo sapiens), sequence (Q8IUX4 whole entry, looked up): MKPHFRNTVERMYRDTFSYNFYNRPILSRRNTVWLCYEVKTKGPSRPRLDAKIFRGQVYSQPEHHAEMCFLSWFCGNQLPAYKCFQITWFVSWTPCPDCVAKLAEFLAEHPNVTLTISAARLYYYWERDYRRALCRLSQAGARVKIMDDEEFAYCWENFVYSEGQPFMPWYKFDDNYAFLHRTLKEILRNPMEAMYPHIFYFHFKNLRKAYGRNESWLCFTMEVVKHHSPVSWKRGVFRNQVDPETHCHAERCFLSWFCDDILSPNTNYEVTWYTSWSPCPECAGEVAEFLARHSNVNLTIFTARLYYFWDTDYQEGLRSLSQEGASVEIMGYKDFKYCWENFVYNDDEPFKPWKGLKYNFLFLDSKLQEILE

Structure (SMILES) | max response [%] | Potency
Cc1onc(-c2c(F)cccc2Cl)c1C(=O)O/N=C(\N)c1ccc([N+](=O)[O-])o1 | -3.32 | 
O=C(c1ccccc1)C1C(=O)c2ccccc2C1=O | 2.89 | 
CC(C)OC(=O)c1c2c(n3ccccc13)C(=O)c1ccccc1C2=O |  | 4.61 µM (active)
Cc1ccc2c(/C=C/c3ccc(N(C)C)cc3)ccnc2c1 |  | 18.4 µM (active)
Oc1cccc(Nc2nc(O)c(/C=C3\C=Nc4ccccc43)s2)c1 |  | 14.6 µM (active)
CC(C)(C)c1ccc(C(=O)C[n+]2cccc3cc(Cl)ccc32)cc1 |  | 20.6 µM (active)
O=C1S/C(=C/c2ccc(N3CCOCC3)o2)C(=O)N1Cc1c(F)cccc1Cl |  | 2.5 µM (active)
COCc1cc(C)nc(SCC(=O)Nc2ccc3[nH]c(=O)[nH]c3c2)c1C#N | 0.302 | 
COc1ccc(/C=C(/C(=O)c2cccs2)N2C=CC=CC2=C(C#N)C#N)cc1 | -25.3 | 
C/C(=N\NC(N)=S)C12CC3CC(CC(C3)C1)C2 | 3.49 | 
CCCCN(C)CC(O)Cn1cc(/C=C/C(=O)c2cccs2)c2ccccc21 (centres undefined) |  | 20.6 µM (active)
COCCN(CCOC)Cc1c(O)ccc2c1O/C(=C\c1ccc(C)o1)C2=O | -17.2 | 
Cc1cc(N2CCCC2)ccc1/C=C1\NC(=S)N(C)C1=O |  | 1.84 µM (active)
CN(C)c1ccc2ccc3cccc4ccc1c2c34 |  | 9.2 µM (active)
CCc1ccc(C2=NN(S(C)(=O)=O)C(c3cccs3)C2)cc1 (centres undefined) |  | 15.8 µM (active)
Fc1ccc2nc3[nH]c4ccccc4c3nc2c1 |  | 0.994 µM (active)
NC(=O)C1CCN(c2nc3ccccc3nc2NS(=O)(=O)c2ccc(Br)cc2)CC1 | -0.959 | 
CCCC(=O)NC(c1ccc(OC)cc1)c1c(O)ccc2ccccc12 (centres undefined) | -21 | 
Cc1cc(/C=C2\SC(=S)N(C)C2=O)c(C)n1-c1ccccc1O |  | 20.6 µM (active)
CCOC(=O)N1CCc2c(sc3c2C(=O)NC(c2ccc(N(C)C)cc2)N3)C1 (centres undefined) |  | 20.6 µM (active)
CCOc1ccc(NC(=O)/C(C#N)=C/c2ccc(N3CCCC3)c(C)c2)cc1 |  | 1.03 µM (active)
Cc1ccc(S(=O)(=O)N2CCCCC2CCNC(=O)C(=O)NCc2ccco2)cc1 (centres undefined) | -26.1 | 
CN(C)c1ccc(/C=C2\C(=N)N3N=C(CC(=O)N4CCCCC4)SC3=NC2=O)cc1 |  | 16.4 µM (active)
O=C(NN=Cc1c(O)ccc2ccccc12)c1ccc2c(c1)OCO2 | -14.5 | 

Structure (SMILES) | max response [%] | Potency
C/C(=N\NC(=O)C(C)n1nc(C)c([N+](=O)[O-])c1C)c1ccccc1O (centres undefined) | 0.94 | 
Cc1ccc(-n2nc3c(SCCN4CCOCC4)nnc(C)c3c2C)cc1 | -16.8 | 
Cc1sc2nc(SCC(=O)N3CCOCC3)[nH]c(=O)c2c1-c1ccccc1 | -2.85 | 
CCCN1C=CC(=CC=C(C#N)C#N)C=C1 |  | 15.8 µM (active)
c1ccc(Nc2nc(-c3ccccn3)cs2)cc1 | -4.92 | 
CN(C)c1ccc(/C=C/c2cc(/C=C/c3ccc(N(C)C)cc3)c3ccccc3n2)cc1 |  | 7.31 µM (active)
CN(C)c1ccc(/C=C2\SC(=S)N(Nc3ncc(C(F)(F)F)cc3Cl)C2=O)cc1 |  | 5.8 µM (active)
Cc1cc(N/N=C/c2ccc(O)cc2O)nc(-n2nc(C)cc2C)n1 | 2.91 | 
COc1cc(/C=N/Nc2ccc(Cl)nn2)cc(OC)c1O | 2.03 | 
Cc1ccc(NC(=S)N=Nc2c(O)n(C)c3ccc(S(=O)(=O)N4CCOCC4)cc23)cc1 | 3.82 | 
COc1ccc(C(=O)c2cc([N+](=O)[O-])ccc2N2CCCC2)cc1 | -19.8 | 
COC(=O)c1cnc(Nc2cc(C)ccc2OC)c2ccccc12 | -22 | 
CC[n+]1ccccc1/C=C1\Sc2ccc(C)cc2N1C |  | 23.1 µM (active)
Cc1cc(C(F)(F)F)c(C#N)c(SCC(=O)Nc2nc3ccccc3s2)n1 |  | 20.6 µM (active)
CCn1c(CNC(=O)c2cc(OC)c(OC)c(OC)c2)cc2cc(C)ccc21 | 2.52 | 
COc1cc(C2C(C#N)=C(N)Oc3cc(O)ccc32)cc2c1OCO2 (centres undefined) | -28.2 | 
COc1ccc(NC(=O)c2ccc(NC(=O)C(C)C)cc2)c([N+](=O)[O-])c1 | -19.6 | 
O=C1/C(=C/c2ccc(O)cc2)SC(=S)N1Cc1cccnc1 | -10.2 | 
CN(C)C(=O)c1cccc(-c2cnc3c(NC=O)cc(-c4ccccc4F)cn23)c1 | -4.66 | 
Cc1ccccc1NC(=O)CSC1=C(C#N)C(c2ccsc2)CC(=O)N1 (centres undefined) | -7.98 | 
C=CCSc1nc2sc3c(c2c(=O)n1CC)CCC3 | -3.63 | 
Cc1cc(C)c(S(=O)(=O)N2CCCCC2CCNC(=O)C(=O)NCc2ccco2)c(C)c1 (centres undefined) | -24.9 | 
CC[n+]1c(/C=C/N(C)c2ccccc2)oc2ccc(F)cc21 |  | 11.2 µM (active)
CN(C)c1ccc(/C=C/C=C/c2ccnc3ccccc23)cc1 |  | 2.59 µM (active)

Structure (SMILES) | max response [%] | Potency
COC(=O)c1ccc(NC(=O)CC2Nc3cc(C)c(C)cc3NC2=O)cc1 (centres undefined) |  | 6.51 µM (active)
Cc1ccc(Nc2nc(Cl)c(C=O)s2)cc1Cl |  | 23.1 µM (active)
Oc1ccc(-c2nc(-c3ccc(O)c(O)c3)cs2)cc1 |  | 4.44 µM (active)
CC[n+]1cc(C)ccc1/C=C/c1ccc(N(C)C)cc1 |  | 8.86 µM (active)
COc1cc(/C=C2\SC(=S)N(Nc3ncc(C(F)(F)F)cc3Cl)C2=O)ccc1O |  | 18.4 µM (active)
Cc1ccc2nc(/C(C#N)=C/c3ccc(-c4cccc(Cl)c4)o3)[nH]c2c1 |  | 4.61 µM (active)
O=C(O)CSc1cc(NS(=O)(=O)c2cccc([N+](=O)[O-])c2)c2ccccc2c1O | -12.8 | 
N#C/C(=C/c1ccc(N2CCCCCC2)o1)c1cccc(F)c1 | -26.2 | 
Cn1cc(/C=C/c2ccc3ccccc3n2)c2ccccc21 |  | 20.6 µM (active)
CCN1/C(=C/c2cc[n+](C)cc2)C=Cc2cc(C)ccc21 |  | 11.6 µM (active)
O=C(NC(=S)Nc1ccc(N2CCCCC2)c(Cl)c1)c1ccc2c(c1)OCCO2 | -28.8 | 
S=C(Nc1cccc2ccccc12)NN1CCCCCC1 | 0.0404 | 
CCN(C)c1ccc(/C=C/c2ccnc3ccccc23)cc1 |  | 13 µM (active)
O=C(Cn1c(=O)n(Cc2ccco2)c(=O)c2sc3ccccc3c21)Nc1ccccc1C(F)(F)F |  | 14.6 µM (active)
Cc1cc(C)c2cc3c(N)c(C(=O)Nc4c(C)[nH]c(=O)[nH]c4=O)sc3nc2c1 |  | 13 µM (active)
Cc1cccc(CSc2cccc3cccnc23)c1 | 2.73 | 
CCOC(=O)c1ccc(NC(=S)Nc2cccc(C)n2)cc1 | -6.7 | 
Cc1cc(/C=C2\NC(=S)N(C)C2=O)ccc1N1CCCC1 |  | 12.5 µM (active)
CNC(=S)N/N=C/c1ccc(N2CCOCC2)s1 | -10.3 | 
C=CCNC(=S)N/N=C(\C)c1ccc(OC)cc1 | -3.87 | 
CCN(CC)c1ccc2cc(-c3nnc(-c4ccccc4)o3)c(=O)oc2c1 |  | 0.0994 µM (active)
COc1cc(N2CCCC2)c(OC)cc1/C=C(/C#N)c1ccc(F)cc1 |  | 20.6 µM (active)
CCOC(=O)c1c(Nc2ccc(Cl)cc2)sc(/C=C2\C=Nc3ccccc32)c1O |  | 14.6 µM (active)
Cc1nnc(NC(=O)c2sc3nc(-c4cccs4)cc(C(F)(F)F)c3c2N)s1 |  | 7.31 µM (active)

Structure (SMILES) | max response [%] | Potency
CN1/C(=C/C=C(/C#N)C(N)=O)C(C)(C)c2ccccc21 |  | 6.27 µM (active)
COc1ccc(C(=O)C[n+]2cccc3cc(Cl)ccc32)cc1 |  | 18.4 µM (active)
CCN1C(=O)/C(=C/C=C2\N(CC)c3cc(S(=O)(=O)N(C)C)ccc3N2c2ccccc2)SC1=S | -29.7 | 
C=C(C)CNC(=S)NNC(=O)c1ccco1 | 4.89 | 
CCOC(=O)c1cc2n(c1/N=C/N(C)C)-c1ccccc1C2=O |  | 18.4 µM (active)
CCCn1c(C2CCCN2c2nc(-c3cccc(Br)c3)cs2)nc2ccccc21 (centres undefined) | 2.76 | 
COc1ccccc1N1CCN(C(=O)c2ccc3ncsc3c2)CC1 | -21 | 
CSc1nsc(/C=C/Nc2ccc(C)cc2)c1C#N |  | 15.8 µM (active)
CCN1/C(=C/c2ccc3ccccc3[n+]2CC)C=Cc2ccccc21 | -17 | 
CN(C)c1ccc(/C=C/c2ccnc3c(N)cccc23)cc1 |  | 16.4 µM (active)
CC(C)CN(CC(C)C)c1ccc(/C=C/c2ccnc3ccccc23)cc1 |  | 20.6 µM (active)
COc1cc(/C=C2\SC(=S)N(NC(=O)c3ccccc3O)C2=O)ccc1O | -22.7 | 
Cc1ccc2nc(-c3ccccn3)c(Nc3ccccc3C)n2c1 | -2.29 | 
O=C(CSc1n[nH]c(-c2ccccn2)n1)Nc1ccc(Cl)cc1 | 0.972 | 
COC(=O)c1sccc1NC(=S)Nc1cc(C)cc(C)c1 | -0.135 | 
CCCCCCCNc1ccc(/C=C/c2ccnc3ccccc23)cc1 |  | 20.6 µM (active)
CC[n+]1ccccc1/C=C/c1ccc(N(C)C)cc1 |  | 20.6 µM (active)
O=S(=O)(Nc1nc2n(n1)C(c1ccccc1)C=C(c1ccc(Cl)cc1)N2)c1ccccc1 (centres undefined) | -9.71 | 
NC(=O)CSc1nc2c(sc3ccccc32)c(=O)n1CCCC(=O)NCC1CCCO1 (centres undefined) | 3.7 | 
COC(=O)c1sc2cc([N+](=O)[O-])cc(SCC(C)C)c2c1N |  | 13 µM (active)
CC(=O)Nc1ccc(NC(=O)C/C(C)=N/NC(N)=S)cc1 | 0.646 | 
CC(=O)c1cccc(-c2ccnc3c2CC(C(=O)Nc2cccc(NS(C)(=O)=O)c2)O3)c1 (centres undefined) | -25.6 | 
